Laboratory results from ChEMBL document CHEMBL3433997, “St. Jude Leishmania screening dataset” (2016).

Target: Glucose transporter (Leishmania mexicana) (UniProt O61059)
Test: ST_JUDE_LEISH: Cytotoxicity at 2uM final concentration against transgenic Leishmania Mexicana promastigotes LmGT2 that are glucose transport deficient and complemented with the L. Mexicana glucose transporter 2. Activity is measured by DNA content using SYBR green in vitro
Type: functional

Row | Structure (SMILES) | inhibition [%]
1 | CCCN1CCC(NCc2cn(C)nc2-c2ccc(Oc3ccccc3)cc2)CC1 | 11.5
2 | Cc1cc(-c2cccc(CNCc3ccccc3)c2)ccc1S(=O)(=O)NCCN1CCCC1 | 5.69
3 | CC(C)NCc1cccc(-c2ccc(-c3nc4ccccc4[nH]3)cc2)c1 | 0.41
4 | CN1CCC(NCc2ccc(-c3cccc(S(=O)(=O)NCc4ccccc4)c3)cc2)CC1 | -1.01
5 | COCCNCc1ccc(-c2ccccc2CNC2CCN(Cc3ccccc3)CC2)cc1 | -0.28
6 | CC(C)CCNC(=O)C1Cc2c([nH]c3cc(Cl)ccc23)C2(CCN(CCc3ccccc3)CC2)N1 (stereo not given) | 0.76
7 | COc1ccccc1C1CC(c2ccccc2)=NN1C(=O)c1ccco1 (stereo not given) | -4.34
8 | O=C(c1ccc(Cl)cc1)N1CCOC(CCN2CCC(c3ccccc3)CC2)(c2ccc(Cl)c(Cl)c2)C1 (stereo not given) | -0.89
9 | CC(C)(C)Nc1nc(Nc2cccc([N+](=O)[O-])c2)nc(-n2ccnc2)n1 | -1.47
10 | CN1CCN(c2ccc(Nc3c(C(N)=O)cnc4cc(-c5ccoc5)ccc34)cc2C(F)(F)F)CC1 | 2.01
11 | Cc1ccc(Nc2nccc(Nc3ccc4c(c3)nc(Nc3cc(C(C)(C)C)on3)n4C)n2)cc1S(C)(=O)=O | -1.41
12 | COc1ccc(Cc2nc3c(n2C(C)=O)SC(c2ccc(Cl)c(Cl)c2)=NN3C(C)=O)cc1 | 5.39
13 | Oc1ccc(-c2ccccc2)cc1CN1CCCCC1 | -0.56
14 | C=CCOc1ccc2ccccc2c1CNCCCCCCNCc1c(OCC=C)ccc2ccccc12 | 1.05
15 | COc1ccccc1N=C1SC(=Cc2cn(CC(=O)N3CCCc4ccccc43)c3ccccc23)C(=O)N1C1CCCCC1 | -1.37
16 | COc1ccc2nccc([C@@H](O)CN3CCC(NC/C=C/c4cccnc4)CC3)c2c1 | 2.59
17 | O=C(Nc1ccc(Cl)c(Cl)c1)N[C@H]1CCN(CCCCCNC(=O)C2CC2c2ccc(Cl)c(Cl)c2)C1 (stereo not given in full) | 10.6
18 | Cc1cc(N[C@@H](Cc2ccccc2)C(=O)NCCOc2ccccc2)nc(NCCc2ccc(F)cc2)n1 | 10.1
19 | CCNC(=O)Nc1cccc(-c2cccc(-c3nc4cc(C(F)(F)F)ccc4[nH]3)c2)c1 | 7.55
20 | O=C(NCc1ccc2c(c1)OCO2)c1nn(CCN2CCC(N3CCCC3)CC2)cc1-c1ccc(Cl)c(Cl)c1 | 0.75

Row | Structure (SMILES) | inhibition [%]
21 | Cc1ccc(C2=NNC3(S2)C(=O)Nc2ccc(C)cc23)cc1 (stereo not given) | 3.44
22 | CC(=O)Nc1ccc(CN(Cc2cccc(OC(C)(C)C)c2)Cc2ccc3c(c2)OCCO3)cc1 | 6.39
23 | O=C(Cc1ccccc1)NC(c1ccccc1)c1ccc2cccnc2c1O (stereo not given) | -1.17
24 | COc1cc(F)c2nccc([C@@H](O)CN3CCC(NC(=O)OCc4ccccc4)C(F)C3)c2c1 (stereo not given in full) | 3.75
25 | O=C(Nc1ccc(Cl)c(C(F)(F)F)c1)Nc1ccc(Cl)c(C(F)(F)F)c1 | 2.07
26 | COc1cccc(C=NN=c2cc(C)[nH]c3ccccc23)c1 | 3.02
27 | CCN(CCCN1CCCCC1)c1nccc(Nc2ccc(Cl)cc2)n1 | 1.18
28 | CCOC(=O)c1c(CNc2ccncc2)n(C)c2cc(Br)c(OC(C)=O)cc12 | 1.88
29 | CCCCCCN1CCN(Cc2cccc(NC(=O)c3cccc(OCC)c3)c2)CC1 | 13.1
30 | O=C(NCc1ccc(Cl)c(Cl)c1)[C@H]1CNCCN1C(=O)c1ccccc1 | 2.44
31 | O=C(NC(Nc1ccc([N+](=O)[O-])cc1)C(Cl)(Cl)Cl)c1cccc(Cl)c1 (stereo not given) | 3.37
32 | O=C(NC1CC1)c1ccc(Nc2nccc(-c3c(-c4cccc(NC(=O)c5c(F)cccc5F)c4)nn4ccccc34)n2)cc1 | 3.41
33 | CCC(C)c1ccc(NC(=O)Nc2ccc(Cn3ncc(N4CCCNCC4)c(Cl)c3=O)cc2)cc1 (stereo not given) | -0.01
34 | FC(F)(F)c1ccc2c(NN=Cc3cccc(Cl)c3)ccnc2c1 | 3.57
35 | Cc1ccc(N2CCN(C(=O)c3cccc(-c4cncc5nc(-c6ccco6)n(C)c45)c3)CC2)nc1 | 5.39
36 | Cc1ccc(C(=O)Nc2cccc(CN3CCCN(Cc4ccc(O)cc4)CC3)c2)cc1 | -7.6
37 | CN(C)CCOc1ccc(-c2cc(-c3ccncc3)c(-c3ccc(Cl)c(O)c3)o2)cc1 | 0.33
38 | O=C(/C=C/c1ccc(Cl)c(Cl)c1)N1CCC(CN2CCC(c3c[nH]c4cnccc34)CC2)CC1 | 4.67
39 | Cc1cccc2nc(-c3cccc(-c4cccc(NC(=O)C(C)CN5CCN(C)CC5)c4)c3)[nH]c12 (stereo not given) | 5.8
40 | CCOc1c(Br)cc(C)cc1CNCCCNc1nc2ccccc2[nH]1 | 1.33
